Results from PubChem BioAssay (NCI).
This is part of a sample that, as a whole, favours compounds with a hit. Of some 79,000 tested, about 15% had one in any assay. A number with no mark means an inactive call. Active and inactive are the calls of the source. Cut-off read from the data, not from the text of the source: active = growth inhibition above about 70%; inactive = the rest.

Columns and labels:
[1] = NCI Yeast Anticancer Drug Screen. Data for the rad50 strain (AID 155);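 note: 0% = growth of vehicle-only cultures of the same strain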; details: S. cerevisiae rad50 strain growth inhibition; at 50.0 µM; active compounds read high
Procedure, shortened: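 DNA repair mutant yeast, compound exposure, growth read-out; inhibition is taken relative to vehicle.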

[2] = NCI Yeast Anticancer Drug Screen. Data for the mec2-1 strain (AID 157); details: S. cerevisiae mec2-1 strain, at 50.0 µM, active compounds read high
Procedure, shortened: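 Cells of the genetically defined mec2-1 yeast strain are incubated with test compound. Inhibition of growth is calculated against vehicle-treated controls.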

[3] = NCI Yeast Anticancer Drug Screen. Data for the sgs1 mgt1 strain (AID 161);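 note: 0% = growth of cultures given vehicle only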; details: S. cerevisiae sgs1 mgt1 strain, at 50.0 µM, active compounds read high
Procedure, shortened: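 Mutant yeast exposed to compound; growth scored against vehicle-only wells.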

[4] = NCI Yeast Anticancer Drug Screen. Data for the bub3 strain (AID 167); details: S. cerevisiae bub3 mutant strain, at 50.0 µM, active compounds read high
Procedure, shortened: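 In this screen, a yeast mutant lacking normal mitotic checkpoint function is challenged with compound. Relative growth versus vehicle gives the inhibition value.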

[5] = NCI Yeast Anticancer Drug Screen. Data for the mlh1 rad18 strain (AID 175); details: S. cerevisiae mlh1 rad18 strain growth inhibition; at 50.0 µM; active compounds read high
Procedure, shortened: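 Compound-treated yeast growth, normalised to vehicle controls. Strain bears defined DNA repair mutations.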

[6] = NCI Yeast Anticancer Drug Screen. Data for the cln2 rad14 strain (AID 165);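 note: 0% = growth equal to vehicle treated cultures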; details: S. cerevisiae cln2 rad14 strain, at 50.0 µM, active compounds read high
Procedure, shortened: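 The screen exposed genetically defined yeast (cln2 rad14) to test compounds and scored growth inhibition relative to vehicle-treated controls.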

Row | SMILES | growth inhibition [1] [%] | growth inhibition [2] [%] | growth inhibition [3] [%] | growth inhibition [4] | growth inhibition [5] | growth inhibition [6] [%]
1 | CCCCCCCCCC(=O)OCC1OC(n2cc(F)c(=O)[nH]c2=O)C(NC(=O)OCc2ccccc2)C(OC(=O)CCCCCCCCC)C1O (stereo not given) | -5.9 | -10.2 | -11.8 | -0.35% | -21% | 
2 | C=CCNC(=S)NCc1cccc2ccccc12 | -3.45 | 36.3 | 34.1 | 32.4% | 21.1% | 
3 | O=C1CCSC(=S)N1c1ccc(F)cc1 | 7.15 | -1.4 | 2.2 | -22.9% | 6.2% | 
4 | c1ccc(C2SCSCS2)cc1 | 12.1 | -5.45 | -15.8 | 1.1% | 6.95% | 
5 | CCOC(=O)C(=CNC(=S)Nc1ccc(Cl)c(Cl)c1)C(=O)OCC | 53.5 | 39.5 | 59.7 | 39% | 67.5% | 
6 | CN(C)CCCNc1nnc(NCCCN(C)C)c2[nH]cnc12 | -3.2 | -4.2 | 7.85 | 6.5% | -4.35% | 
7 | O=C(O)C1CCN(Cc2oc(CO)cc(=O)c2O)C1 (stereo not given) | -31.6 | -19.7 | -19.2 | -24.4% | -2.75% | 
8 | CCOC(=O)Nc1ccc(F)cc1F | -62.1 | -10.6 | -2.75 | 8.65% | 14.4% | 
9 | NNc1nnnc2ccccc12 | 14.2 | 1.1 | -0.8 | -31.1% | 22.2% | 
10 | COC(=O)C1(CC(=O)c2cccc3ccccc23)NC(=S)NC(=O)C1C#N (stereo not given) | 0.55 | 15.7 | -17.4 | -0.7% | -9.35% | 
11 | C1=C(c2ccccc2)CC(c2ccc(-c3ccccc3)cc2)=C1 | 6.9 | 1.15 | 1.55 | -10.2% | 16.4% | 
12 | O=C1c2cc3c(cc2C(=O)c2ncccc21)CCCC3 | 64.7 | 48.4 | 62.1 | 71.1% (active) | 76.1% (active) | 
13 | COc1ccc(OC)c(N=Nc2cc(OC)ccc2OC)c1 | -13.6 | -7.8 | 1.1 | 3.3% | -11.9% | 
14 | O=c1[nH]c2ccccc2c(N=Cc2ccccc2)c1-c1ccccc1 | -6.95 | -20.6 | -4.6 | -12.1% | -0.4% | 
15 | COc1ccc(-c2c3ccccc3c(-c3ccc(OCCCCCBr)cc3)c3ccccc23)cc1 | -10.4 | -10.7 | -10.6 | -22.5% | 1.4% | 
16 | CCN(CC)C(=O)C(C)n1cc(C)c(=O)[nH]c1=O (stereo not given) | -32.2 | -39.2 | -19.9 | -2.55% | -3.85% | 

Row | SMILES | growth inhibition [1] [%] | growth inhibition [2] [%] | growth inhibition [3] [%] | growth inhibition [4] | growth inhibition [5] | growth inhibition [6] [%]
17 | N#CC(C(=O)O)C(c1cccc2ccccc12)c1cccc2ccc3ccccc3c12 (stereo not given) | 51 | -2.3 | 27.1 | 7.05% | 13.8% | 
18 | CC1(O)CC2C(CC1SCCO)C2(C)C (stereo not given) | -30.4 | -10.8 | -42.1 | -56% | -30.5% | 
19 | O=C1OC(/C=C/c2ccccc2)=NC/1=C\c1ccc(Cl)cc1 | 23.4 | 14.1 | 23.6 | 7.15% | 10.2% | 
20 | O=c1c2cc3c(cc2[nH]c2ncccc12)OCO3 | -12.8 | 0.65 | 2.85 | -2.55% | 26.3% | 
21 | CCCC(C)(O)C(C)(C)C (stereo not given) | 6.85 | 8.65 | 8 |  | -2.15% | 11.7
22 | COc1ccc(C2=CC(=O)C(C)(C#N)CC2)cc1 (stereo not given) | 3.9 | 25.9 | -4 | 34% | 4.8% | 
23 | CN(C)Cc1cc(N=Nc2ccccc2Cl)cc(CN(C)C)c1O | -40.5 | -19.1 | -9.25 | 12.3% | -13.4% | 
24 | O=C1c2ccccc2C(=O)N1NC1=NCCN1 | -12.6 | -13.3 | -13.1 | 5.5% | -1.8% | 
25 | CC(=O)OC1CC2(c3ccccc3)C(=O)c3ccccc3N2O1 (stereo not given) | 27.2 | -16.6 | -11.8 | 10.2% | 19.6% | 
26 | Cn1c(=O)c2c(nc(CCC(N)=O)n2C)n(C)c1=O | -1.35 | -20.9 | 8.25 | 11.8% | 12.7% | 
27 | CN(C)c1ccc(/C=C(\C#N)C(=O)c2ccccc2)cc1Br | 0.55 | -6.1 | 1.85 | -15.2% | 13.8% | 
28 | CN1CCN(CC2C3CCC(C3)C2O)CC1 (stereo not given) | -9 | -18.4 | -16.1 | -4.7% | -0.6% | 
29 | CN1C(=O)C(=O)OC1=C(c1ccccc1)c1ccccc1 | 2.9 | -4.6 | 0.85 | -17.6% | -18.2% | 
30 | N[N+]1(CCS(N)(=O)=O)CCOCC1 | -1.95 | -12.6 | -0.9 | -8.3% | 13.5% | 
31 | CN1C(=O)C(Cc2cnc[nH]2)NC1=S (stereo not given) | 11.5 | 25.1 | 22.6 | 10.7% | 1.1% | 
32 | COc1ccc(CCNC(=O)C(Sc2ccccn2)c2ccccc2)cc1OC (stereo not given) | 20.6 | -29.4 | 5.35 | 30.6% | 27.8% | 
